According to PubChem BioAssay AID485273 (Sanford-Burnham Center for Chemical Genomics, 2010):
Among all 330,000 compounds or so, about 1,500 (0.45%) were called active. The sample holds actives, similar compounds and a random draw of the others, so the mix is not that of the screen. Cut-off read from the data, not from the text of the source: active = inhibition above about 45% (passing the limit was not always enough); inconclusive = no clear call, values can overlap the other calls.

The compounds below were run against Ubiquitin-conjugating enzyme E2 N (Homo sapiens) (UniProt P61088) (assay: blockers of UBC13 ubiquitin chain synthesis – biochemical, TR-FRET, uHTS, primary screen (AID 485273)). Details: UBC13 polyubiquitin chain formation, at 20 µM, active compounds read high.
Sequence of Ubiquitin-conjugating enzyme E2 N (Homo sapiens) (P61088 whole entry, looked up): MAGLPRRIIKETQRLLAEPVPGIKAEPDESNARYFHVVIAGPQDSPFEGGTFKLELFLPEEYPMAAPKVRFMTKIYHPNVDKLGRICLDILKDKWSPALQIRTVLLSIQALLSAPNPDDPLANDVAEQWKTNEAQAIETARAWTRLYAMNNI

Row | Structure (SMILES) | inhibition
1 | CCOC(=O)C1(CCOc2ccccc2)CCN(Cc2cc(OC)c(O)cc2Cl)CC1 | 12% (inactive)
2 | COc1ccccc1C(=O)Nc1ccc(Nc2ccccc2)cc1 | 7.8% (inactive)
3 | COc1ccc(/C=N\NC(=O)c2sc(N)nc2C)cc1OC | 102% (active)
4 | O=C1CCNCCN1[C@H](CO)Cc1ccccc1 | -4.8% (inactive)
5 | CN(C)CCCN(C(=O)c1ccc(S(=O)(=O)N2CCCc3ccccc32)cc1)c1nc2ccc(F)cc2s1 | 37.2% (inactive)
6 | CCN(CC)CCNC(=O)c1ccc(NC(=O)c2cc(-c3ccncc3)nc3ccccc23)cc1 | 89.7% (active)
7 | COc1cccc(-c2ccc(SCC(=O)N3CCN(c4ccccc4)CC3)nn2)c1 | -10.5% (inactive)
8 | CCC1(CC)Cc2ccccc2-c2nc(CCl)[nH]c(=O)c21 | 9% (inactive)
9 | Cc1ccccc1OCC(O)CN1CCN(c2ccccn2)CC1 (configuration not stated) | 0.6% (inactive)
10 | O=S(=O)(Cc1cc(Sc2ccccc2)nc(-c2ccccc2)n1)c1ccccc1 | -3.4% (inactive)
11 | O=c1cc(CO)oc(C(Nc2cccc(C(F)(F)F)c2)c2ccccn2)c1O (configuration not stated) | 97.1% (active)
12 | COc1ccccc1-c1sc2ccccc2c1-c1ccc(Br)nc1 | 21.7% (inactive)
13 | CC1CC(C)(C)n2c(O)c(N=NC(N)=S)c3cccc1c32 (configuration not stated) | 92.1% (active)
14 | CCCOc1ccc(Cl)cc1Nc1nc(NCCO)nc(N2CCCC2)n1 | 60.4% (active)
15 | CCSCc1nc(N)nc(NCCc2ccccc2)n1 | 8.1% (inactive)
16 | O=C(NC(=O)c1cc(OCC(F)(F)F)ccc1OCC(F)(F)F)Nc1ccccc1 | 2.9% (inactive)
17 | O=C1c2cccc3cccc(c23)C(=O)N1CCCCCc1n[nH]c(=S)o1 | -1.2% (inactive)
18 | COc1ccc(C(CNC(=O)c2ccc(NS(=O)(=O)c3ccc(F)c(C)c3)cc2)N(C)C)cc1 (configuration not stated) | 40.3% (inactive)
19 | c1ccc(-c2ccc(OCCN3CCOCC3)cc2)cc1 | 7.7% (inactive)

Row | Structure (SMILES) | inhibition
20 | COc1cc(OC)cc(-c2sc3ccc(OC)cc3c2-c2ccc3cc[nH]c3c2)c1 | 9.4% (inactive)
21 | O=C(CN1C(=O)CCC1=O)Nc1ccc(S(=O)(=O)N2CCOCC2)cc1 | 0.4% (inactive)
22 | COC(=O)/C(=C1\Oc2ccc(C(C)(C)C)cc2S1)C(F)(F)F | -10.5% (inactive)
23 | CC(CC(=O)N1CCN(c2ccccc2)CC1)c1ccccc1 (configuration not stated) | 9.2% (inactive)
24 | Cc1cccc2c(=O)n3c(nc12)CCCCC3 | 6.4% (inactive)
25 | CCCN1CCN(C(=O)CCCNC(=O)c2ccc(Cl)cc2)CC1 | -6.8% (inactive)
26 | CN(C)CCN(C(=O)CN1C(=O)c2ccccc2C1=O)c1nc2cc3c(cc2s1)OCCO3 | 6.7% (inactive)
27 | Cc1cc2oc3ccc(NCCC4CCCN4C)cc3c(=O)c2cc1C (configuration not stated) | 33.1% (inactive)
28 | Cc1ccc(N2C(=O)N3[C@@H]4c5ccccc5OC[C@@H]4[C@@H](c4ccccc4)[C@@]3(C)C2=O)cc1 | 6.8% (inactive)
29 | S=C(Cc1ccc(Cl)cc1)N1CCOCC1 | 4.3% (inactive)
30 | O=C(CSc1nnc(C2CC2)n1Cc1ccccc1)Nc1cccnc1Cl | -7.4% (inactive)
31 | Cc1cc(C)c(NC(=O)C[N+](C)(C)CC(O)COc2cccc3ccccc23)c(C)c1 (configuration not stated) | 45.4% (active)
32 | Cc1ncc(CO)c(/C=N/NC(=O)c2cccc(S(=O)(=O)N3CCCC3)c2)c1O | 52.7% (active)
33 | CCc1ccc2nc(N(CCCN(C)C)C(=O)c3ccc4c(c3)OCCO4)sc2c1 | 21.3% (inactive)
34 | NCC(=O)c1cccc2ccc[n+]([O-])c12 | -7.7% (inactive)
35 | COc1ccc(C=C(C#N)C#N)c(CSc2ccccn2)c1 | 3.1% (inactive)
36 | CC(=O)NC(=S)NNC(=O)c1ccc(Br)cc1 | 79.4% (active)
37 | CC(C)(C)CN1C(=O)C(=O)NC[C@H]1Cc1cccc2ccccc12 | 4% (inactive)
38 | O=C(NCC(=O)N(c1ccccc1)C(C(=O)NCC1CCCO1)c1ccccc1)c1cccs1 (configuration not stated) | -2.5% (inactive)

Row | Structure (SMILES) | inhibition
39 | CCOc1ccc(N(CC(=O)NCCc2ccc(OC)cc2)S(C)(=O)=O)cc1 | 3.8% (inactive)
40 | NC[C@H](Cc1ccccc1)NCCc1cc(C(F)(F)F)cc(C(F)(F)F)c1 | 65.5% (active)
41 | O=C(c1ccccc1)c1ccc(C(=O)N2CCN(c3ccccc3)CC2)cc1 | 4.4% (inactive)
42 | O=C(c1ccc(F)cc1)N1CCC(C(=O)N2CCN(S(=O)(=O)c3ccccc3Br)CC2)CC1 | 13.6% (inactive)
43 | CCC(C(=O)NC1CCCCC1)N(C(=O)c1snc(C(N)=O)c1N)c1ccc(OC)cc1OC (configuration not stated) | 14.4% (inactive)
44 | CCCCNc1nc2c(c(=O)n(C)c(=O)n2C)n1Cc1cccc(OC)c1 | 21.5% (inactive)
45 | COc1ccc(CNC(=O)C2CCN(S(=O)(=O)c3ccc(SC)cc3)CC2)cc1 | 6.2% (inactive)
46 | CN(C)[C@@H]1C(=O)C(C(N)=O)=C(O)[C@@]2(O)C(=O)C3=C(O)c4c(O)ccc(Cl)c4[C@@H](O)[C@H]3C[C@@H]12 | 6.5% (inactive)
47 | Cc1nc(N2CCN(c3ccccn3)CC2)c2c(C)c(C(=O)Nc3ccc(F)cc3)sc2n1 | 47.4% (active)
48 | CC(NCc1nc2ccccc2n1C)C12CC3CC(CC(C3)C1)C2 (configuration not stated) | 22.8% (inactive)
49 | O=C(CCNS(=O)(=O)c1ccc(Br)cc1)NCC1CCCO1 (configuration not stated) | 1.5% (inactive)
50 | COc1ccc(-c2nnc3ccc(SCc4ccccc4)nn23)cc1 | 49.1% (active)
51 | CCc1ccc(NC(=O)C(C)OC(=O)/C=C/c2cccc([N+](=O)[O-])c2)cc1 (configuration not stated) | -15.4% (inactive)
52 | CC(C)NC(=O)C(=O)NCCCOC(C)C | -2.8% (inactive)
53 | CCOc1cc(S(=O)(=O)NC2CC(C)(C)NC(C)(C)C2)ccc1F | 7.3% (inactive)
54 | CCc1ccc(NC(=O)N[C@H](C(=O)O)C(C)CC)cc1 (some centres not stated) | 10% (inactive)
55 | COc1ccc(S(=O)(=O)N2CCC(C(=O)OCC(=O)c3ccccc3)CC2)cc1[N+](=O)[O-] | -5.5% (inactive)
56 | O=C(COC(=O)Cn1cnc2ccccc2c1=O)NCc1ccccc1Cl | 45.4% (active)
57 | CCOC(=O)c1ccc(COC(=O)CCc2nc(-c3ccccc3)c(-c3ccccc3)o2)cc1 | -0.9% (inactive)
